In the library only some 6.1% were active in any assay of this set; here they are far more common.
HepG2 tox = kills HepG2 cells in TGF-b inhibitor counter-screen; HepG2 CAGA-GFP viability, ATP luminescence, 18 h; Potency, µM (top dose mostly 46.1 µM), inactives show at the highest dose activity change, negative = cytotoxicity, most hits filed as cytotoxic; 410,000 tested, 0.76% active; AID 588856
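HepG2 CAGA-GFP cells (1000/well, DMEM with 1% FBS) received compound, then TGF-beta at 500 pg/mL final, and were incubated 18 hours at 37 degrees C. Viability was read by CellTiter-Glo luminescence. Media-only wells were set as complete cell-killing and DMSO as no toxicity.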
Gal4-VP16 FLuc = inhibits Gal4-VP16 luciferase reporter, ROR gamma counter-screen. AID 2546. Potency, µM (highest dose often 53.6 µM), without a hit: at the top dose activity, negative = inhibition, hits mostly inhibitors. 310,000 tested, 3.5% active. Drosophila S2 Gal4-VP16 UAS-luciferase, luminescence, 20 h;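 also: Gal4-VP16 expression switched on by copper sulfate through the metallothionein promoter; % is scaled to controls: 0 for no effect and ±100 for the full control effect; nearly all actives have a fitted effect of over 50% in size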
ATXN viability = viability counter-screen for ATXN expression inhibitors | 400,000 tested, 0.49% active | S2 cells (HEK-293 line with an ATXN2-luciferase reporter) viability, CellTiter-Fluor protease fluorescence, 24 h | Potency, µM (titrated, usually from 56.7 µM), actives largely listed as cytotoxic | AID 651635; also: nearly all actives have a fitted effect of over 40% in size
ATXN2 expr inh = ATXN2 expression inhibition. AID 1745845. Potency, µM (doses to about 57 µM), for inactives: at the highest dose activity change, negative = inhibition, usual class: inhibitors. HEK-293 ATXN2-luciferase reporter, luminescence, 24 h. 360,000 tested, 0.72% active; also: % is scaled to controls: 0 for no effect and ±100 for the full control effect; nearly all actives have a fitted effect of over 55% in size
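qHTS (up to 57 uM final) was run with 24 h compound exposure of reporter cells at 37 °C. Each well was multiplexed: SteadyGlo luminescence measured ATXN2-luciferase expression after a fluorogenic Gly-Phe-AFC viability readout (25 uM final).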
RORgamma inh = ROR gamma (mouse) transcription inhibition; 310,000 tested, 5.4% active; P51450; Potency, µM (doses to about 53.6 µM), for inactives: at the top dose activity change, negative = inhibition, usual class: inhibitors; Drosophila S2 Gal4-RORgamma UAS-luciferase reporter, 20 h; also: % is scaled to controls: 0 for no effect and ±100 for the full control effect; nearly all actives have a fitted effect of over 60% in size
Target sequence (P51450 whole entry, looked up, the tested form may be a part): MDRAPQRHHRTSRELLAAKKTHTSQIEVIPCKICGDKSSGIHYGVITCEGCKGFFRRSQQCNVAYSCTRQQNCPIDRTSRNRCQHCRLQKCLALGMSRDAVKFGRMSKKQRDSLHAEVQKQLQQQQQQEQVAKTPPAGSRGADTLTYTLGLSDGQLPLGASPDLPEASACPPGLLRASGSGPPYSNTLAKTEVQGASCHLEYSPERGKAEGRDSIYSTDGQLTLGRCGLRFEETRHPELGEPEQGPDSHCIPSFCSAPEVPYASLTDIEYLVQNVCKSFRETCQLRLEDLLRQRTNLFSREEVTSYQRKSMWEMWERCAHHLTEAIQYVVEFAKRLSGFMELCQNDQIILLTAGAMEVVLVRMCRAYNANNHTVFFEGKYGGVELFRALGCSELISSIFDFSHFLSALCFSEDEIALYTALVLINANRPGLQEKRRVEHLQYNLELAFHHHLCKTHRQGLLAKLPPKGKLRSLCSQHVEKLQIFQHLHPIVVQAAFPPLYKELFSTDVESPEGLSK
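Stable Schneider cell line, Gal4 DNA-binding domain fused to ROR gamma, UAS-luciferase. Cmpd 1 hr RT → CuSO4 700 uM final → 20 hr RT → luciferase reagent 10 min → luminescence.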
TGFb SMAD3 inh = inhibitors of TGF-b signaling; Potency, µM (highest dose often 46.1 µM), for inactives: at the top dose activity, negative = inhibition, actives largely listed as inhibitors; HepG2 CAGA-GFP TGF-b/SMAD3 reporter, GFP fluorescence, 18 h; TGF-beta stimulated, 500 pg/mL final; 410,000 tested, 1.2% active; also: % is scaled to controls: 0 for no effect and ±100 for the full control effect; nearly all actives have a fitted effect of over 65% in size
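TGF-beta reporter screen: HEPG2 CAGA-GFP, 1% FBS, 500 pg/mL TGF-beta final, 18 h; per-cell GFP summed per well; curves fitted and categorized by class.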
* hit, by the source's call; i = inactive; ? = inconclusive; · = no result shown; ! = not active in a repeat; [ ] = remark or other dose. Calls follow the shape of the dose curve; as a rule, active = well fitted curve in the direction sought with a large enough effect; inconclusive = small, poorly fitted or top-dose-only effect, or another doubt; inactive = no such curve, though single readings can be large; an effect the other way counts as inactive or inconclusive. Potency is read from the fitted curve at half-maximal effect.

SMILES	HepG2 tox	Gal4-VP16 FLuc	ATXN viability	ATXN2 expr inh	RORgamma inh	TGFb SMAD3 inh
O=S(=O)(Nc1ccc2nc(-c3ccc(F)cc3)oc2c1)c1ccccc1	-104%	·	?	?	·	?
NNC(=O)c1cc(-c2cccs2)nc2ccccc12	-15%	-27%	i	·	20µM*	10%
CCC(C)Cn1c(C)nc2ccccc21 (stereo not given)	-7%	13µM*	?	-10%	13µM*	-12%
O=C(O)CSc1c(-c2ccccc2)c2cc(Cl)ccc2[nH]c1=O	2%	?	i	-6%	?	-1%
COc1ccccc1C(=O)NNC(=O)C1CCCO1 (stereo not given)	-6%	9%	i	17%	11µM*	-4%
CCOC(=O)c1cccc(NC(=O)CCc2c(C)nn(-c3ccc(N4CCCC4)nn3)c2C)c1	-30%	·	·	·	·	?
COc1cccc(-c2ccc(NC(=O)C3CCCN(Cc4nccn4C)C3)cc2)c1 (stereo not given)	-27%	?	i	-3%	5µM*	0%
COc1ccc(N2CCN(CCC(=O)c3ccc4ccccc4c3)CC2)cc1	-114%	?	i	-8%	?	11µM*
CC(=NNC(=S)N1CC2CCC(CC2)C1)c1ccccn1	13µM*	·	?	·	·	?
CCOC(=O)Nc1ccc(/C=C/c2ccnc3ccccc23)cc1	-26%	·	·	·	·	?
CC(C)CN(C[C@H](O)[C@H](Cc1ccccc1)NC(=O)O[C@H]1CCOC1)S(=O)(=O)c1ccc(N)cc1	·	·	·	-3%	·	·
N/C(=N\OC(=O)Nc1ccccc1)c1ncc([N+](=O)[O-])s1	8.9µM*	-27%	?	?	-28%	11µM*
Cc1ccc(Cn2c(SCc3ccc(C(=O)N4CCCCCC4)cc3)nc3ccncc32)cc1	-40%	·	?	?	·	10µM*
C/C(=N\NC(=S)NC1CCCCC1)c1cccc(C(F)(F)F)c1	-5%	2.5µM*	i	-17%	?	0%
COC(=O)[C@H](CC(C)C)NS(=O)(=O)NC(=O)OC(C)(C)C	4%	·	·	·	·	8%
C[C@@H]1CC(=O)NN=C1c1ccc(NN=C(C#N)C#N)cc1	·	·	25µM*	27µM*!	·	·
O=C1CCCCN1CCC(=O)N1CCOc2ccc(C(O)C3CCCCC3)cc2C1 (stereo not given)	·	·	i	·	·	·
COc1ccc(-n2c(SCC(=O)c3ccc(Cl)cc3)nc3c([nH]c4ccccc43)c2=O)cc1	0%	·	i	10%	·	-5%
CCN(Cc1ccccc1)Cc1c(O)ccc2c(=O)c(-c3ccccc3Cl)c(C(F)(F)F)oc12	-11%	·	i	-4%	·	11%
Cc1ccc(F)c(NC(=O)c2ccc(Cn3cc(Cl)cn3)cc2)c1	-11%	-22%[10 µM]	?	-28%	11%	0%
CCCCn1c(/N=C/c2ccccc2NS(=O)(=O)c2ccc(C)cc2)nc2ccccc21	-4%	?	i	8%	-33%	16µM*
COC(=O)C1=C(C)N(Cc2ccccc2)C(=NCc2cccc(C(F)(F)F)c2)N[C@H]1c1cccc(F)c1	14µM*	?	·	32µM*	?	?
CC(C)(C)c1ccc(-c2nnc(NC(=O)c3ccccc3)s2)cc1	-39%	?	i	10%	7.9µM*	-5%
CCc1nnc(NC(=O)CSc2nnc(CNC(=O)c3ccc(OC)c(OC)c3)o2)s1	18%	-23%	i	·	-37%	-4%
CN(C)S(=O)(=O)c1ccc2nc(NC(=O)c3cccnc3)sc2c1	-2%	-11%	i	4%	-33%	-4%
SMILES	HepG2 tox	Gal4-VP16 FLuc	ATXN viability	ATXN2 expr inh	RORgamma inh	TGFb SMAD3 inh
O=C(NC(=S)N1CCN(Cc2ccc3c(c2)OCO3)CC1)c1ccc(Cl)cc1	-32%	0.63µM*	i	0%	0.45µM*	-27%
CCCCNc1ncnc2oc(-c3ccco3)c(-c3ccco3)c12	-27%	·	·	·	·	?
CC1=C(C(=O)N(C)C)C(c2cccc(Cl)c2)NC(=O)N1 (stereo not given)	17%	-2%	i	7%	11µM*	?
O=C(N/N=C/c1ccc(O)cc1O)NC12CC3CC(CC(C3)C1)C2	-25%	-7%	i	-22%	10%	-15%
CN(C)c1ccc(/C=C/c2nccc3ccccc23)cc1	-52%	·	·	·	·	72%
Cc1ccc(CSC2=Nc3ccccc3C3=NC(CCC(=O)N4CCN(c5ccccc5)CC4)C(=O)N23)cc1 (stereo not given)	-27%	·	?	4%	·	-22%
CNc1ccccc1C(=O)OC(C)C(=O)Nc1ccc(Cl)cn1 (stereo not given)	-13%	-11%	i	8.9µM*	21%	-35%
Cc1cc2[nH]c3c4ccccc4nc(C)c3c2cc1C	18µM*	·	·	?	·	13µM*
COc1ccc(/C=N/n2c(-c3ccc(C)cc3)n[nH]c2=S)cc1OC	4%	-12%	i	·	3.2µM*	2%
Cc1nn(C)c(-c2n[nH]c(=S)n2-c2ccccc2)c1Cl	4%	-8%	i	26%	11µM*	1%
Cc1cc(C)n(-c2nc(SCC(=O)O)c3c4c(sc3n2)COC(C)(C)C4)n1	-6%	?	i	-7%	7.1µM*	-11%
COc1ccc(CN2C(=O)N(c3cccc(C)c3)C(=O)C2CC(=O)Nc2ccc(F)cc2)cc1OC (stereo not given)	-4%	·	i	16%	·	0%
c1ccc(-c2cn(-c3ccccc3)c3[n+]2CCS3)cc1	-11%	-15%	i	-35%	28%	-14%
Cc1nn(C)c(C)c1NC(=O)Nc1ccc(Cl)c(Cl)c1	67%	8%	i	-4%	13%	1%
O=[N+]([O-])c1ccc(C2=NN(c3ccccc3)C(c3ccco3)C2)cc1 (stereo not given)	23%	25%	·	-2%	21%	53%
COC(=O)N[C@@H](c1cccc(F)c1)[C@@H](C)[N+](=O)[O-]	·	-6%	·	·	20%	·
CC(=O)c1c(C)[nH]c(C(=O)COC(=O)CCCOc2ccccc2)c1C	-22%	3%	i	·	14%	5%
COc1ccccc1C(=O)N/N=C(\C)c1ccc(NC(=O)Cc2ccccc2)cc1	0%	7.9µM*	i	-9%	18%	2%
N#Cc1ccc(/C=C2\C=Cc3ccccc32)cc1	-11%	·	·	·	·	7%
CCCS(=O)(=O)c1c(S(=O)(=O)CCC)c2cc(CC)ccn2c1C(=O)c1ccc(Cl)cc1	-13%	·	i	9%	·	0%
COc1ccc(-c2n[nH]c(=S)n2Cc2ccco2)cc1	4%	?	i	2%	16µM*	-14%

Assay outcomes deposited in PubChem by National Center for Advancing Translational Sciences (NCATS).
